# Reference: PubChem BioAssay (Tox21)
# Records with an inconclusive call do not appear. Where a call stands in place of a potency, no number is given. A number with no mark means an inactive call. The source made the active and inactive calls. The call rests on the fitted dose curve; in most records, active means well fitted inhibition curve with a large enough effect in the signal ratio in the repeat runs (not every such curve was filed as active); inconclusive means weak or mixed curves; inactive means flat fitted curve, though single readings scatter; the % refers to the signal ratio.
# Target: Progesterone receptor (Homo sapiens) (UniProt P06401)
# Sequence (P06401 whole entry, looked up): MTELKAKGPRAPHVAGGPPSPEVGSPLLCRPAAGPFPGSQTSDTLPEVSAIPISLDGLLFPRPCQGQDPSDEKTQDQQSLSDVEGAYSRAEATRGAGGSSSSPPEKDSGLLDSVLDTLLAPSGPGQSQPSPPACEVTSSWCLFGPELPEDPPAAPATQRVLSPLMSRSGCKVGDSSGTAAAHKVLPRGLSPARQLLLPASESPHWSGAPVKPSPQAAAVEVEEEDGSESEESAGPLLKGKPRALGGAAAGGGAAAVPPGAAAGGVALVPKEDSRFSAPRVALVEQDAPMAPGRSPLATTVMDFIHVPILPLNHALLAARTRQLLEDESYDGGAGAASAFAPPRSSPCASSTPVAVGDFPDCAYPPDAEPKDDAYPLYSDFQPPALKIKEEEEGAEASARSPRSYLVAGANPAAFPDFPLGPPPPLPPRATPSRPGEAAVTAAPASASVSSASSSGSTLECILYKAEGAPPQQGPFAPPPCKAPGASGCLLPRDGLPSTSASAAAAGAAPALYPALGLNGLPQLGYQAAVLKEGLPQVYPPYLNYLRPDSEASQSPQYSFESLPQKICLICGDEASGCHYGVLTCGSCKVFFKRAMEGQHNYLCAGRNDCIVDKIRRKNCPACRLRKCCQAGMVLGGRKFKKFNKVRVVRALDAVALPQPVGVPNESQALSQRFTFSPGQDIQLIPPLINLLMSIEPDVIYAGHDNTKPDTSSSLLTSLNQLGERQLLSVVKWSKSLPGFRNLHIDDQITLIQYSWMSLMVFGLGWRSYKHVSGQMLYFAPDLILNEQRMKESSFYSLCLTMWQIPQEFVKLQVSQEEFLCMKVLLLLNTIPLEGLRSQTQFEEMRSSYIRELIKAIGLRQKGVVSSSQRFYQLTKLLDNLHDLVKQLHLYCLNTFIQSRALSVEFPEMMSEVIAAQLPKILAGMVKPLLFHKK
# Experiment: qHTS assay to identify small molecule antagonists of the progesterone receptor (PR) signaling pathway (AID 1346795)
# Conditions: PR-UAS-bla HEK293T, beta-lactamase FRET ratio, 16 h; series mostly up to 92.4 µM
# Text: National Center for Advancing Translational Sciences [NCATS]
# NIH Chemical Genomics Center [NCGC]
# U.S. Environmental Protection Agency [EPA]
# National Institutes of Environmental Health Sciences [NIEHS]
# National Toxicology Program [NTP]
# U.S. Food and Drug Administration [FDA]
# Progesterone receptor (PR), a nuclear hormone receptor, plays an important role in development, metabolic homeostasis and reproduction. […] Endocrine disrupting chemicals (EDCs) and their interactions with steroid hormone receptors like PR causes disruption of normal endocrine function. To identify the compounds that inhibit PR signaling, a PR-UAS-bla GripTite cell line i.e. PR-UAS-bla HEK293T (Invitrogen, Carlsbad, CA, USA) containing a beta-lactamase reporter gene under the control of an Upstream Activator Sequence (UAS) was used to screen Tox21 10K compound library.
# Tox21 Assay Protocol Summary:
# PR-UAS-bla HEK293T cells were dispensed at 3,000 cells/4 uL of assay medium containing 2% charcoal stripped FBS per well into black wall/clear-bottom 1536-well plates using a Multidrop Combi (ThermoFisher Scientific, Waltham, MA) dispenser. After the assay plates were incubated at a 37C and 5% CO2 for 6 hr, 23 nL of compounds dissolved in DMSO, positive controls or DMSO only was transferred to the assay plate by a Pintool station (Kalypsys, San Diego, CA), followed by addition of 1 uL (1nM as final concentration) of Promegestone (R5020) in assay medium using a BioRAPTR FRD (Flying Reagent Dispenser, Aurora Discovery, San Diego, CA). The plates were incubated at 37C and 5% CO2 for 16 hr. Then 1 uL of LiveBLAzer B/G FRET substrate was added using a FRD. After the plates were incubated at room temperature for 2 hours, fluorescence intensity was measured by an Envision plate reader (PerkinElmer, Shelton, CT).
# Potency means the concentration at half of the fitted maximal effect.
Compound,Potency,"activity change, negative = inhibition"
CC1=C(CC(=O)O)c2cc(F)ccc2/C1=C\c1ccc(S(C)(=O)=O)cc1,inactive,–
O=C(Cl)c1cccc([N+](=O)[O-])c1,inactive,–
COc1ccccc1OCC(O)COC(N)=O (stereo not given),inactive,–
CC(=O)N[C@@H](CC(C)C)C(=O)O,inactive,–
OCCN1CCN(CCO)CC1,inactive,–
O=C(O)CN(CCN(CC(=O)O)CC(=O)O)CCN(CC(=O)O)CC(=O)O,–,-12.7% [at 18.9 µM]
Oc1ccccc1F,inactive,–
C[C@]12C(=O)OC(=O)[C@H]1[C@H]1C=C[C@@H]2C1,inactive,–
Oc1ccccc1C=NCc1ccccc1,inactive,–
Cc1onc(-c2ccccc2)c1C(=O)Cl,inactive,–
CC(CNC1CCCCC1)OC(=O)c1ccccc1 (stereo not given),inactive,–
O=C(O)[C@@H](O)[C@H](O)[C@H](O)[C@@H](O)C(=O)O,inactive,–
CCCCC(CC)COC(=O)COc1cc(Cl)c(Cl)cc1Cl (stereo not given),inactive,–
O=Cc1ccc(F)c(Br)c1,inactive,–
Cc1cc(NS(=O)(=O)c2ccc(N)cc2)nc(C)n1,inactive,–
CCOC(=O)C1CC(=O)C(=C(O)C2CC2)C(=O)C1 (stereo not given),inactive,–
CN1CCN(c2c(F)cc3c(=O)c(C(=O)O)cn4c3c2SCC4)CC1,inactive,–
CC/C=C\CCOC(=O)C(C)C,inactive,–
CC(C)(C)C1CCCCC1=O (stereo not given),inactive,–
CCN(CC)C(=O)N(CC)CC,inactive,–

Compound,Potency,"activity change, negative = inhibition"
CCN(CC)CC1CCCCN1CC(=O)N1c2ccccc2C(=O)Nc2cccnc21 (stereo not given),inactive,–
CCOC(=O)COc1ccc2c(c1)CC(NCC(O)c1cccc(Cl)c1)CC2 (stereo not given),inactive,–
COC(=O)/C=C(/C)N,inactive,–
CCCCNc1cc(C(=O)O)cc(S(N)(=O)=O)c1Oc1ccccc1,inactive,–
CCc1cc2cc(OC)c(OC)cc2c(Cc2ccccc2)n1,16.8 µM (active),–
C=CC(C)(O)CC/C=C(\C)CCC=C(C)C (stereo not given),inactive,–
O=C1CCN(c2ccccc2)N1,inactive,–
COC(C)CCO (stereo not given),inactive,–
CCCCNCCCC,inactive,–
CC(C)S,inactive,–
COC(=O)C(C)O (stereo not given),inactive,–
CCOC(=O)C(Br)c1ccccc1 (stereo not given),inactive,–
CCN[C@H]1CN(CCCOC)S(=O)(=O)c2sc(S(N)(=O)=O)cc21,inactive,–
CN(C)CC[C@@H](c1ccc(Cl)cc1)c1ccccn1,inactive,–
CCCOc1ccc2c(c1)CC[C@@H]1[C@@H]2CC[C@]2(C)C(OC)CC[C@@H]12 (stereo not given in full),15 µM (active),–
NCCC(O)(P(=O)(O)O)P(=O)(O)O,inactive,–
OC[C@H]1O[C@@H](O[C@H]2[C@H](O)[C@@H](O)[C@H](O)O[C@@H]2CO)[C@H](O)[C@@H](O)[C@H]1O,inactive,–
NNS(=O)(=O)c1ccc(Oc2ccc(S(=O)(=O)NN)cc2)cc1,inactive,–
CN(C)Cc1ccccc1,inactive,–
OCc1c2ccccc2cc2ccccc12,54.6 µM (active),–
